For some of these results: Entries with a potency or affinity are not part of this list.
Tests used:
Design in all cases: scale not given: direction of the effect not stated beside the values
[1] = target: Protein translocase subunit SecA (Escherichia coli (strain K12)) (UniProt P10408); assay: Assay to Identify E. coli SecA ATPase Inhibitors; type: functional; settings: 30 µM
[2] = target: T1, Ubiquitin-activating enzyme e1, putative (Leishmania donovani (strain BPK282A1)) (UniProt E9BSI1); assay: Leishmania donovani Ubiquitin Activating Enzyme (LdE1); type: functional; settings: 30 µM
T1 sequence (whole entry): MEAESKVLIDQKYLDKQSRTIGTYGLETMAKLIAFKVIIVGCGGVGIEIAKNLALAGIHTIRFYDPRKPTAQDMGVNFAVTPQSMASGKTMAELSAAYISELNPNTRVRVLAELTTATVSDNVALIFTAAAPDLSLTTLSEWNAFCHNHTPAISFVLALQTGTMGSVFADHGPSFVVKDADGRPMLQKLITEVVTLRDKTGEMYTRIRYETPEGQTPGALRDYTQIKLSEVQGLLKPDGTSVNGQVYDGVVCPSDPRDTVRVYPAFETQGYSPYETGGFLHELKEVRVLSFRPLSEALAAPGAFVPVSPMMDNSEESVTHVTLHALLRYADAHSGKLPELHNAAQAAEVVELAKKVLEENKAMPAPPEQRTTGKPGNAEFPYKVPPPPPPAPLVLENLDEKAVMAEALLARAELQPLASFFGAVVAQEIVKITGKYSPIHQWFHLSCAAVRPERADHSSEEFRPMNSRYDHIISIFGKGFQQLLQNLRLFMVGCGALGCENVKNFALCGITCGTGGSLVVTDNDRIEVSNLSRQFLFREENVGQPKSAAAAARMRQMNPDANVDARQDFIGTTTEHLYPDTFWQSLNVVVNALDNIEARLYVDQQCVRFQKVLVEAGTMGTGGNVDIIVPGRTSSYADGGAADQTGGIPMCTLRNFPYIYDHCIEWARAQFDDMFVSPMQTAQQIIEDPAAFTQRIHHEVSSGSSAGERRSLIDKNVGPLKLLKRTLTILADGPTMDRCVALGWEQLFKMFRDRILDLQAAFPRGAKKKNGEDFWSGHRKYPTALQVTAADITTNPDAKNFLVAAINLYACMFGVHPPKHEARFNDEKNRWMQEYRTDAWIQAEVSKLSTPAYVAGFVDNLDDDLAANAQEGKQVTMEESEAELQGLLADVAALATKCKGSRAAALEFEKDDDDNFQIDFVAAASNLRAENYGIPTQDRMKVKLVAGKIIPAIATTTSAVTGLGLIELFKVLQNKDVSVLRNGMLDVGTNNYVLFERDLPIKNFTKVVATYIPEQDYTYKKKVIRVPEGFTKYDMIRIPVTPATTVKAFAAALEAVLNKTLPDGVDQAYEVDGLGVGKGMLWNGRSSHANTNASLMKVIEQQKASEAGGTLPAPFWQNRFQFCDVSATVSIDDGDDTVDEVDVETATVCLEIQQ

[3] = target: AMP-activated protein kinase, AMPK (Homo sapiens) (UniProt P54646+O43741+P54619+Q9UGJ0+Q9Y478+Q13131+Q9UGI9); assay: AMP-dependent Kinase enzyme assay. An in vitro enzyme assay that detects ADP turnover that is directly proportional to AMPK activity. This uses naive AMPK that is activated during the assay with MK-8722; type: functional; settings: 30 µM
[4] = target: Sialic acid-binding Ig-like lectin 9 (Homo sapiens) (UniProt Q9Y336); assay: Hs-Siglec9 ALPHAscreen SOP 20170721; settings: 10 µM
Sialic acid-binding Ig-like lectin 9 (Homo sapiens), sequence (Q9Y336 whole entry): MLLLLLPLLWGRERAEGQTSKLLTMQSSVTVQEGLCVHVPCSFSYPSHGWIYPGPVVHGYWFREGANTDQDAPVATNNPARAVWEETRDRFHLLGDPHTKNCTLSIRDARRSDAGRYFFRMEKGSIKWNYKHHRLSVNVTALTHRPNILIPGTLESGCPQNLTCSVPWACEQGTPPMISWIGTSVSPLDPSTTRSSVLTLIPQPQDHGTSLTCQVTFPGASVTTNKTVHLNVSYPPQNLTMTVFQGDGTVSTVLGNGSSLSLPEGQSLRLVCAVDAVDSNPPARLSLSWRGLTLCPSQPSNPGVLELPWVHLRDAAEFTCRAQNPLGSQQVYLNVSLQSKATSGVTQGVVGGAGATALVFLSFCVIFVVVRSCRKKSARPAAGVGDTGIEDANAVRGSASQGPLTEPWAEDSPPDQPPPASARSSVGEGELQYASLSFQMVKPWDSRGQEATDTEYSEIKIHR

Trypanosoma cruzi = assay: Trypanosoma cruzi phosphomannomutase and mannose-1-phosphate guanylyltransferase assay; type: functional; settings: 10 µM
[5] = target: T2, Arginase-2, mitochondrial (Homo sapiens) (UniProt P78540); assay: in vitro enzyme assay to detect the production of urea directly proportional to the activity of Arginase II; type: functional; settings: 33.3 µM; further: in the data most compounds retested in dose-response had high values
T2 sequence (whole entry): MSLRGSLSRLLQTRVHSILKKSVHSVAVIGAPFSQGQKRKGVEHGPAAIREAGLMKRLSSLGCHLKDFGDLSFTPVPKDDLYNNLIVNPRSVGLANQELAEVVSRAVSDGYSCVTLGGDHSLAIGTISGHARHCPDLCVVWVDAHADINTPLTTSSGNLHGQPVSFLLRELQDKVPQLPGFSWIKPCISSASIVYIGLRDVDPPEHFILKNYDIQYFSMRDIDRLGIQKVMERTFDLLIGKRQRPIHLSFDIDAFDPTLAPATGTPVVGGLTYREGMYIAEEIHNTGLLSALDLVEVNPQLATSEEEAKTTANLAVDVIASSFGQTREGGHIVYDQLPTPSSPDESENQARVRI

[6] = target: T3, Proteasome subunit beta (Trypanosoma cruzi) (UniProt O96673); assay: Trypanosoma cruzi proteasome chymotrypsin-like activity (TcProtChymo) assay.; further: in the data most compounds retested in dose-response had high values; type: functional; settings: 9.37 µM
T3 sequence (whole entry): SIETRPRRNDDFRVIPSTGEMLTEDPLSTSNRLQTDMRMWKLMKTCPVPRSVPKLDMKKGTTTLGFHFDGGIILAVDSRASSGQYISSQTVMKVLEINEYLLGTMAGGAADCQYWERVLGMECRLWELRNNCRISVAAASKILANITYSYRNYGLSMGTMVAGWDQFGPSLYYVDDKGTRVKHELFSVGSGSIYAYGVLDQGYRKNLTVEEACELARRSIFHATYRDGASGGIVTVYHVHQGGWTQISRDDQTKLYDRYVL

Homo sapiens = species on record: Homo sapiens; assay: To identify inhibition of the IFN signalling (Jak-Stat) pathway via expression of an eGFP reporter gene under the control of an IFN-stimulated response element (ISRE) containing MxA promoter.; type: functional; settings: 30 µM
[7] = target: T4, Tyrosyl-tRNA synthetase, putative (Trypanosoma cruzi (strain CL Brener)) (UniProt Q4DSP6); assay: Trypanosoma cruzi tyrosyl tRNA synthetase (TcYRS) _High Tyrosine SOP; type: functional; settings: 30 µM; further: in the data most compounds retested in dose-response had high values
T4 sequence (whole entry): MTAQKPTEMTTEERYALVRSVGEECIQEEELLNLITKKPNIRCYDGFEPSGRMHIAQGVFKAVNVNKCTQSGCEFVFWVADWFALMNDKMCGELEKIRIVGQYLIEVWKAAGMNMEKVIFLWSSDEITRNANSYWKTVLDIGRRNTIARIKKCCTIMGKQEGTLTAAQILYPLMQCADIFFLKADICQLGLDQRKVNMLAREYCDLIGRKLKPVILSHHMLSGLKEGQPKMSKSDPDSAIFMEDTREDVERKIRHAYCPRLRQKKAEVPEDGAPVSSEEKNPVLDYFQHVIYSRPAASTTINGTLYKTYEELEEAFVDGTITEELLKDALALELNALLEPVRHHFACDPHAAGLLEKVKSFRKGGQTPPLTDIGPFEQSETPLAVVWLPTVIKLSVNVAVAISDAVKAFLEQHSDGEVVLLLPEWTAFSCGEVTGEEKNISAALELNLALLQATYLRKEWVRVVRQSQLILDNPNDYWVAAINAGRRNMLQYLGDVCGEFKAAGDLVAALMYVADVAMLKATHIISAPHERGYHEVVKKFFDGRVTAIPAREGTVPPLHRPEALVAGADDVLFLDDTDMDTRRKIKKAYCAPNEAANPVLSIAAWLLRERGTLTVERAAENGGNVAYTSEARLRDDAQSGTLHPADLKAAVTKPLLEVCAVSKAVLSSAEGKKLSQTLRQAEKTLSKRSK

[8] = target: T4, Tyrosyl-tRNA synthetase, putative (Trypanosoma cruzi (strain CL Brener)); assay: Trypanosoma cruzi tyrosyl tRNA synthetase (TcYRS) SOP; type: functional; settings: 30 µM
[9] = target: Chromo domain-containing protein 1 (Saccharomyces cerevisiae (strain ATCC 204508 / S288c) (Baker's yeast)) (UniProt P32657); assay: ScCHD-1 Enzyme Inhibition Assay; type: functional; settings: 30 µM; further: in the data most compounds retested in dose-response had high values
Chromo domain-containing protein 1 (Saccharomyces cerevisiae (strain ATCC 204508 / S288c) (Baker's yeast)), sequence (P32657 whole entry, the tested form may be a part): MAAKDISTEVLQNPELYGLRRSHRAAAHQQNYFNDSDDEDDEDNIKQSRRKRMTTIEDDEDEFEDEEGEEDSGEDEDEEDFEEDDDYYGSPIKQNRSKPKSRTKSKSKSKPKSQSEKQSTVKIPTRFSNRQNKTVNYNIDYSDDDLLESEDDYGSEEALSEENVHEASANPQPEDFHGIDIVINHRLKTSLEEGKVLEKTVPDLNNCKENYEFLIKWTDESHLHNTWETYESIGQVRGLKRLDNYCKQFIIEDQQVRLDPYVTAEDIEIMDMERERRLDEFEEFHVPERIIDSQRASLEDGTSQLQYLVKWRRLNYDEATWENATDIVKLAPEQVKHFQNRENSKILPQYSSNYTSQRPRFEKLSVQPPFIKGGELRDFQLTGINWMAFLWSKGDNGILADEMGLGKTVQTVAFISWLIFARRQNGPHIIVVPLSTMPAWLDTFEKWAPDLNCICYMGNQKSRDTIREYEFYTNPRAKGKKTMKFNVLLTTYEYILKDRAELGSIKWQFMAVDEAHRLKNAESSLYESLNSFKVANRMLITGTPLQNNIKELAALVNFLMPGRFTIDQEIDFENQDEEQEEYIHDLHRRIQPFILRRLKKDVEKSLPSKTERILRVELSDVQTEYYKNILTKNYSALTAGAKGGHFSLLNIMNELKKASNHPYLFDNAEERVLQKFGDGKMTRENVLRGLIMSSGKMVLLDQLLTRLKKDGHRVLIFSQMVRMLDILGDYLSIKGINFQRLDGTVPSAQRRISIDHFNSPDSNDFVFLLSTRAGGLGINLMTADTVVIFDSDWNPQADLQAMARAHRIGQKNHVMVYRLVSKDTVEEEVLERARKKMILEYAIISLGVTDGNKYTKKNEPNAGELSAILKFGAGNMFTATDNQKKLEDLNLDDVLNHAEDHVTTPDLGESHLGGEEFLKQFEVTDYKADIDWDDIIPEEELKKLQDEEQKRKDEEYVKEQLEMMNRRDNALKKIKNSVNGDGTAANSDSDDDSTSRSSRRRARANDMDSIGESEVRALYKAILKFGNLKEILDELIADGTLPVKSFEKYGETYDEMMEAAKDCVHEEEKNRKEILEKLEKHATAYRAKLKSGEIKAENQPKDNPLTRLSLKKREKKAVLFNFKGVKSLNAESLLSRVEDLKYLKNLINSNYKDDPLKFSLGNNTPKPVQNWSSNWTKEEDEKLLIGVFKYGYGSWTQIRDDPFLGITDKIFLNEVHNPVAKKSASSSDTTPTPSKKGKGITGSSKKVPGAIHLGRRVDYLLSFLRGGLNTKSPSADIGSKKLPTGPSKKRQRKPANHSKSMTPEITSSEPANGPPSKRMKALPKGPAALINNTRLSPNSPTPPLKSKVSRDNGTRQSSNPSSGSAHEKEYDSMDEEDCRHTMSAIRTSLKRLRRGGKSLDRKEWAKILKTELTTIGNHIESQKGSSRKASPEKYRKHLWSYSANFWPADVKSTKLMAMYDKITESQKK

Protein translocase subunit SecA (Escherichia coli (strain K12)), sequence (P10408 whole entry): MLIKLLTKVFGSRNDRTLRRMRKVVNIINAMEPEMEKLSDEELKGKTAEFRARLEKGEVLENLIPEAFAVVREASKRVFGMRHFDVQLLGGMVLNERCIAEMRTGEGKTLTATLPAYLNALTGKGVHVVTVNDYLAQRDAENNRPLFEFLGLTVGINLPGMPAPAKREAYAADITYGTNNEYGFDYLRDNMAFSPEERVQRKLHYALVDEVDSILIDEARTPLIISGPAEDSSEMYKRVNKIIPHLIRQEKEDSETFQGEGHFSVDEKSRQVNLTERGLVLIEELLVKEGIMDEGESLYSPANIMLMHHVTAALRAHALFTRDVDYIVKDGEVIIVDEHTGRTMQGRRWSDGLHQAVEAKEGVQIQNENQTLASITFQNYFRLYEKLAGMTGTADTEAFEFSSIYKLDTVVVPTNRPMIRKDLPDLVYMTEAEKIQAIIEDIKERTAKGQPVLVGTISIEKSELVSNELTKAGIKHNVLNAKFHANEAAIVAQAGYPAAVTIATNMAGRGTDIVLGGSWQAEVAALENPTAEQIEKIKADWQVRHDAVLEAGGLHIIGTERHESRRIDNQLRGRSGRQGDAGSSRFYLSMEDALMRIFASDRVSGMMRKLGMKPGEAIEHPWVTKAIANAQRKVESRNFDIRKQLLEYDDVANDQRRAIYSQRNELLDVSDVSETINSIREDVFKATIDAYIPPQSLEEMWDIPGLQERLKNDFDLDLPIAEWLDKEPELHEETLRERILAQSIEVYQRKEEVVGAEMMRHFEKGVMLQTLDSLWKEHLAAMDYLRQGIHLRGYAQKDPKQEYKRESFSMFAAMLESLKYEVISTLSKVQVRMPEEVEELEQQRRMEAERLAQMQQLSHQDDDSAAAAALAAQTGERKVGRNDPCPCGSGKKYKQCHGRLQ

| SMILES | Percent Effect [1] [%] | Percent Effect [2] [%] | Percent Effect [3] [%] | Percent Effect [4] [%] | Percent Effect (Trypanosoma cruzi) [%] | Percent Effect [5] [%] | Percent Effect [6] [%] | Percent Effect (Homo sapiens) [%] | Percent Effect [7] [%] | Percent Effect [8] [%] | Percent Effect [9] [%] |
| --- | --- | --- | --- | --- | --- | --- | --- | --- | --- | --- | --- |
| CC(=O)Nc1nc(CN2CCCCC2Cn2cccn2)cs1 (stereo unspecified) | -4.14 | 5.26 | 3.07 | -1.3 | -0.0974 | -1.18 | 10.8 | 20.7 | 9.57 | 15.6 | -6.41 |
| Cc1nc(C(=O)N2CCCC(n3cncn3)C2)cs1 (stereo unspecified) | -1.23 | -1.27 | 3.74 | 3.18 | -0.718 | 2.8 | 4.63 | -1.7 | -38.5 | 5.06 | 0.874 |
| CNC(=O)CS(=O)(=O)Cc1cc(Cl)c2c(c1)OCCCO2 | -1.64 | 12.7 | -5.11 | -6.27 | 3.87 | -2.66 | 7.62 | -4.79 | 10.3 | 24.1 | -6.28 |
| Cc1nc2cc(O)nn2c(C)c1CCC(=O)N(C)Cc1cscn1 | -7.5 | 18.4 | -470 | -2.99 | 8.08 | -4.73 | 6.42 | 15.6 | -6.38 | 5.2 | -11.6 |
| Cc1noc(C)c1C(=O)NCC(C)N(C)C (stereo unspecified) | 1.71 | 16.2 | -3.02 | -9.99 | -7.71 | -1.29 | 21.5 | 11.2 | 3.96 | 13.4 | -3.89 |
| CC(c1nc(C(C)(C)C)no1)N1CCN(CC(=O)N2CCOCC2)CC1 (stereo unspecified) | -3.63 | 0 | 1.02 | 12.9 | -1.66 | -1.18 | 10.1 | 0.488 | 2.13 | 2.6 | 1.93 |
| Cc1csc(N2CCN(C(=O)Cc3ccsc3)CC2)n1 | -6.47 | 21.6 | -0.587 | 9.11 | 7.26 | 3.21 | 20.9 | 5.74 | 10.3 | 30.9 | -10.7 |
| O=C1N(Cc2ccccc2F)CCCC12CCN(C1CCSCC1)C2 (stereo unspecified) | -1.79 | -8 | -0.682 | 0.979 | -1.46 | 3.65 | 8.37 | -10.4 | 8.2 | 8.64 | 0.67 |
| Cc1cc(C2CCCN2C(=O)NCc2cccc(F)c2)on1 (stereo unspecified) | -3.25 | 8 | -2.75 | 0.538 | -1.07 | 1.56 | 16.2 | 10.1 | 8.2 | 13.6 | -5.2 |
| CCOc1cc(C)ccc1NC(=O)N(C)Cc1cnn(C)c1 | -3.73 | 10.8 | -11.8 | 16.5 | 4.81 | 0.401 | -2.52 | 11.9 | 6.4 | 16.1 | -9.07 |
| CCN(CC)c1ccc(-c2nc(-c3cccc(OC)c3OC)no2)cn1 | -3.58 | 8 | -0.0158 | 12.2 | 6.52 | 17.2 | 0.349 | 10.7 | 1.64 | -8.64 | -2.98 |

— ChEMBL document CHEMBL3988442, “University of Dundee, Small-Polar-MMV Screening Library” (2021)
